The results in this text go back to PubChem BioAssay (EPA / NIEHS).

Calls of active or inactive are those of the source. Rule for the calls: active = hit-call score of the fitted dose curve at least 0.9, where 1 is the maximum; inactive = score below 0.9.

As usually defined, the AC50 is the midpoint of the concentration-response curve, whichever way the signal moves.

Read-out in assay [1]: TIMP metallopeptidase inhibitor 1 (TIMP1), TIMP1 (gene 7076)
Nature of the assay: BSK_hDFCGF_TIMP1: BioMAP Diversity Plus: hDFCGF Assay for TIMP metallopeptidase inhibitor 1 (TIMP1) Biomarker Activity (AID 2283062). The note with it: primary human foreskin fibroblasts; actives raise or lower the signal. A digest of the protocol:
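Bidirectional curve fitting against DMSO baseline yielded this endpoint, based on ELISA detection of TIMP-1 in primary human foreskin fibroblasts exposed to compound for 24 h.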

Read-out in assay [2]: Monokine induced gamma interferon (MIG), CXCL9 (gene 4283)
Nature of the assay: BSK_hDFCGF_MIG: BioMAP Diversity Plus: hDFCGF Assay for Monokine induced gamma interferon (MIG) Biomarker Activity (AID 2283063). The settings on record: primary human foreskin fibroblasts; actives raise or lower the signal. A digest of the protocol: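 Endpoint derived by bidirectional fitting relative to DMSO; MIG quantified via ELISA in primary human foreskin fibroblasts harvested 24 h after dosing.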

Read-out in assay [3]: Matrix Metallopeptidase 1 (MMP1), MMP1 (gene 4312)
The assay can be described thus: BSK_hDFCGF_MMP1: BioMAP Diversity Plus: hDFCGF Assay for Matrix Metallopeptidase 1 (MMP1) Biomarker Activity (AID 2283064). The settings on record: primary human foreskin fibroblasts; actives raise or lower the signal. In outline:
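Primary human foreskin fibroblasts in the hDFCGF system were dosed with test chemical, and MMP1 was measured by ELISA 24 h later. Values come from bidirectional curve fitting against the DMSO baseline.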

Read-out in assay [4]: Vascular cell adhesion molecule 1 (VCAM1), VCAM1 (gene 7412)
Nature of the assay: BSK_hDFCGF_VCAM1: BioMAP Diversity Plus: hDFCGF Assay for Vascular cell adhesion molecule 1 (VCAM1) Biomarker Activity (AID 2283065).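 For AC50: VCAM-1 protein level quantified by ELISA after 24 h chemical exposure.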 The settings on record: primary human foreskin fibroblasts; actives raise or lower the signal. In outline: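 Measured after 24 h chemical treatment of primary human skin fibroblasts, VCAM-1 was detected by ELISA and concentration-response analysed in both directions versus DMSO vehicle.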

Read-out in assay [5]: Intercellular Adhesion Molecule 1 (ICAM1), ICAM1 (gene 3383)
The assay can be described thus: BSK_KF3CT_ICAM1: BioMAP Diversity Plus: KF3CT Assay for Intercellular Adhesion Molecule 1 (ICAM1) Biomarker Activity (AID 2283067). The note with it: primary human keratinocytes with fibroblasts; actives raise or lower the signal. A digest of the protocol: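 Bidirectional curve fitting against a DMSO baseline was applied to ICAM-1 ELISA signal from primary human skin co-cultures harvested 24 h after treatment, with SRB staining of parallel wells for overt cytotoxicity.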

Read-out in assay [6]: Interferon-gamma inducible Protein 10 (IP10), CXCL10 (gene 3627)
The assay can be described thus: BSK_KF3CT_IP10: BioMAP Diversity Plus: KF3CT Assay for Interferon-gamma inducible Protein 10 (IP10) Biomarker Activity (AID 2283068). The note with it: primary human keratinocytes with fibroblasts; actives raise or lower the signal. In outline:
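ELISA read-out of IP-10 after 24 h chemical dosing of human skin primary co-culture (keratinocytes, foreskin fibroblasts). Gain or loss of signal relative to DMSO, bidirectional curve fit.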

Assay [7] is described as follows: BSK_KF3CT_SRB: Viability Assessment in the BioMAP Diversity Plus: KF3CT Assay (AID 2283069).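 Note: total protein by sulforhodamine B staining as a cytotoxicity measure; read 24 h after compound addition.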 The note with it: primary human keratinocytes with fibroblasts. A digest of the protocol: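 Human primary keratinocyte plus foreskin fibroblast co-culture exposed to chemicals for 24 h. Total protein measured by 0.1% sulforhodamine B staining after 10% TCA fixation, read at 560 nm; bidirectional fitting versus DMSO baseline.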

Read-out in assay [8]: Interleukin-1 alpha (IL1a), IL1A (gene 3552)
Nature of the assay: BSK_KF3CT_IL1a: BioMAP Diversity Plus: KF3CT Assay for Interleukin-1 alpha (IL1a) Biomarker Activity (AID 2283070). The note with it: primary human keratinocytes with fibroblasts; actives raise or lower the signal. A digest of the protocol: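 Human keratinocyte plus foreskin fibroblast primary co-culture, sampled 24 h after chemical dosing. IL-1a measured by ELISA; responses fitted bidirectionally against DMSO baseline (negative control), so gain or loss of signal both count.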

Read-out in assay [9]: TIMP metallopeptidase inhibitor 2 (TIMP2), TIMP2 (gene 7077)
Nature of the assay: BSK_KF3CT_TIMP2: BioMAP Diversity Plus: KF3CT Assay for TIMP metallopeptidase inhibitor 2 (TIMP2) Biomarker Activity (AID 2283071). The settings on record: primary human keratinocytes with fibroblasts; actives raise or lower the signal. In outline: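 Cells: human keratinocytes co-cultured with foreskin fibroblasts. Treat with chemical, 24 h. Measure TIMP-2 by ELISA; fit curves bidirectionally vs DMSO baseline.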

Read-out in assay [10]: Transforming growth factor beta 1 (TGFb1), TGFB1 (gene 7040)
Nature of the assay: BSK_KF3CT_TGFb1: BioMAP Diversity Plus: KF3CT Assay for Transforming growth factor beta 1 (TGFb1) Biomarker Activity (AID 2283072). The note with it: primary human keratinocytes with fibroblasts; actives raise or lower the signal. In outline:
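Primary human skin cells (keratinocytes, foreskin fibroblasts) were co-cultured, exposed to test chemical and sampled at 24 h. TGF-b1 levels were measured by ELISA and fitted bidirectionally relative to DMSO.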

Read-out in assay [11]: C-C motif chemokine 2 (Homo sapiens) (UniProt P13500)
The assay can be described thus: BSK_KF3CT_MCP1: BioMAP Diversity Plus: KF3CT Assay for Monocyte Chemoattractant Protein 1 (MCP1/CCL2) Biomarker Activity (AID 2283073). The settings on record: primary human keratinocytes with fibroblasts; actives raise or lower the signal. A digest of the protocol: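 Biomarker MCP-1 is measured by ELISA in primary human keratinocytes co-cultured with foreskin fibroblasts, 24 h after chemical treatment; DMSO serves as the negative control and activity baseline.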

Read-out in assay [12]: Matrix Metallopeptidase 9 (MMP9), MMP9 (gene 4318)
Nature of the assay: BSK_KF3CT_MMP9: BioMAP Diversity Plus: KF3CT Assay for Matrix Metallopeptidase 9 (MMP9) Biomarker Activity (AID 2283074).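 For AC50: MMP9 protein level quantified by ELISA in the co-culture.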 The settings on record: primary human keratinocytes with fibroblasts; actives raise or lower the signal. In outline: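 Keratinocyte plus foreskin fibroblast human primary skin co-culture was dosed with chemical and MMP-9 was quantified by ELISA 24 h later. Bidirectional curve fitting used DMSO as negative control and activity baseline.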

Read-out in assay [13]: urokinase plasminogen activator (uPA), PLAU (gene 5328)
The assay can be described thus: BSK_KF3CT_uPA: BioMAP Diversity Plus: KF3CT Assay for urokinase plasminogen activator (uPA) Biomarker Activity (AID 2283075). The settings on record: primary human keratinocytes with fibroblasts; actives raise or lower the signal. A digest of the protocol:
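Human keratinocyte plus foreskin fibroblast primary co-culture exposed to chemical for 24 h. uPA levels were quantified by ELISA, and activity was fitted bidirectionally against a DMSO negative-control baseline.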

Read-out in another assay: CD40, CD40 (gene 958)
The assay can be described thus: BSK_LPS_CD40: BioMAP Diversity Plus: LPS Assay for CD40 Biomarker Activity (AID 2283076). The settings on record: primary human HUVEC with PBMC; actives raise or lower the signal. A digest of the protocol:
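Using a multiplexed primary human co-culture (umbilical vein endothelium plus PBMC), CD40 was read by ELISA 24 h after dosing, with cytotoxicity tracked by sulforhodamine B staining of parallel cultures and activity fitted bidirectionally versus DMSO.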

Read-out in assay [14]: E-selectin (Homo sapiens) (UniProt P16581)
Nature of the assay: BSK_LPS_Eselectin: BioMAP Diversity Plus: LPS Assay for Eselectin Biomarker Activity (AID 2283077). The settings on record: primary human HUVEC with PBMC; actives raise or lower the signal. A digest of the protocol:
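Dose chemical onto LPS-driven HUVEC/PBMC co-culture; after 24 h, run ELISA for E-selectin; fit up- and down-going responses relative to DMSO control.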

Read-out in assay [15]: Interleukin-8 (IL8), CXCL8 (gene 3576)
The assay can be described thus: BSK_LPS_IL8: BioMAP Diversity Plus: LPS Assay for Interleukin-8 (IL8) Biomarker Activity (AID 2283078). The note with it: primary human HUVEC with PBMC; actives raise or lower the signal. A digest of the protocol:
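In this LPS system, chemical-treated human umbilical vein endothelium/PBMC co-cultures were harvested at 24 h for IL-8 ELISA.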

Assay [16] in a line: BSK_LPS_SRB: Viability Assessment in the BioMAP Diversity Plus: LPS Assay (AID 2283079).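 Note: total protein by sulforhodamine B absorbance as a cytotoxicity measure; measured one day after compound addition.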 The note with it: primary human HUVEC with PBMC. In outline: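 Cytotoxicity endpoint in human endothelial–PBMC co-culture: 24 h exposure, then SRB (0.1%) staining, 560 nm read.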
Read-out in assay [17]: Interleukin-1 alpha (IL1a), IL1A (gene 3552)
Nature of the assay: BSK_LPS_IL1a: BioMAP Diversity Plus: LPS Assay for Interleukin-1 alpha (IL1a) Biomarker Activity (AID 2283080). The note with it: primary human HUVEC with PBMC; actives raise or lower the signal. In outline: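 Primary human HUVEC and PBMC co-culture stimulated with LPS is dosed and harvested at 24 h. Both increases and decreases in ELISA-measured IL-1a are scored relative to DMSO.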

Read-out in assay [18]: Plasminogen activator inhibitor-1 (PAI1), SERPINE1 (gene 5054)
The assay can be described thus: BSK_hDFCGF_PAI1: BioMAP Diversity Plus: hDFCGF Assay for Plasminogen activator inhibitor-1 (PAI1) Biomarker Activity (AID 2283066). The settings on record: primary human foreskin fibroblasts; actives raise or lower the signal. A digest of the protocol:
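Primary dermal fibroblasts (human foreskin), hDFCGF system; compound 24 h; PAI-1 by ELISA; bidirectional fit vs DMSO control.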

Read-out in assay [19]: Monocyte Chemoattractant Protein-1 (MCP1), CCL2 (gene 6347)
Nature of the assay: BSK_LPS_MCP1: BioMAP Diversity Plus: LPS Assay for Monocyte Chemoattractant Protein-1 (MCP1) Biomarker Activity (AID 2283081). The note with it: primary human HUVEC with PBMC; actives raise or lower the signal. In outline: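 Values derive from bidirectional fitting against DMSO of ELISA-measured MCP-1 in a human primary endothelial and mononuclear cell co-culture, 24 h after chemical addition under LPS activation.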

Chain of E-selectin (Homo sapiens) (P16581 whole entry, looked up): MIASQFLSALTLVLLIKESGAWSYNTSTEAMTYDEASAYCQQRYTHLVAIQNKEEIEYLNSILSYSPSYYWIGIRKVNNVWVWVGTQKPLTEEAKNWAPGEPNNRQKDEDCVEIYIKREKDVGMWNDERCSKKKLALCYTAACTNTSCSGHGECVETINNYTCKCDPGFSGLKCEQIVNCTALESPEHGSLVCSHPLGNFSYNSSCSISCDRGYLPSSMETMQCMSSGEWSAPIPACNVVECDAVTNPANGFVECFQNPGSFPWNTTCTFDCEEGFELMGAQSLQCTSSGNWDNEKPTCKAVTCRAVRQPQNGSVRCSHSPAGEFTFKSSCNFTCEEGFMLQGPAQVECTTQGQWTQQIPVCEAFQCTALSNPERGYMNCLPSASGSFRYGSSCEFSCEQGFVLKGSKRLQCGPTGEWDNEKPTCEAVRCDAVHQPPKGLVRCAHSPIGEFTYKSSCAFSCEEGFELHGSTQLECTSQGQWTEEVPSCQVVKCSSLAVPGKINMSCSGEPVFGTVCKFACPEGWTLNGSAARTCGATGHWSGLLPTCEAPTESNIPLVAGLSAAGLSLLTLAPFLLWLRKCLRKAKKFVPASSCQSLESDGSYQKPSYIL

As to `CO[C@@H]1[C@H](OC(=O)NC(=O)CCl)CC[C@]2(CO2)[C@H]1[C@@]1(C)O[C@@H]1CC=C(C)C`, the AC50 was 5.82 µM (active) in assay [1]; 8.35 µM (active) in [2]; 11.6 µM (active) in [3]; 4.58 µM (active) in [4]; 8.27 µM (active) in assay [6]; 7.91 µM (active) in [8]. For the same molecule, the AC50 is 6.36 µM (active) in assay [12]; 3.77 µM (active) with CD40, CD40 (gene 958); 9.98 µM (active) in assay [14]; 6.19 µM (active) in assay [17]. Further, the result in [5], in assay [7], in [9], in [10], in assay [11] and in assay [13] was inactive. Besides, the result in assay [15] and in assay [16] was inactive.

As for `c1ccc2c(c1)-c1cccc3cccc-2c13`, the outcome in assay [1], in [2], in assay [3], in assay [4], in assay [18] and in assay [5] was inactive. For the same molecule, the result in [6], in assay [7], in [8], in assay [9], in assay [10] and in assay [13] was inactive. Also, the outcome is “inactive” with CD40, CD40 (gene 958); “inactive” in [14]; “inactive” in assay [15]; “inactive” in assay [16]; “inactive” in assay [17]. In assay [12], the AC50 was 28.9 µM (active).

As for `Nc1ccc(Cc2ccc(N)cc2)cc1`, the outcome in [1], in assay [2], in [3], in [4], in assay [18] and in assay [5] was inactive. For the same molecule, the outcome in assay [6], in assay [7], in [8], in assay [9], in assay [10] and in assay [11] was inactive. In addition, the outcome in [12] was “inactive”; in assay [13] it was “inactive”; in the assay with CD40, CD40 (gene 958), “inactive”; in [14] it was “inactive”; in [15], “inactive”; in [16], “inactive”. For the same molecule, the result in [17] and in [19] was inactive.
